Our source for the growth values is PubChem BioAssay (NCI).

Among the test systems are DU-145 prostate; MALME-3M melanoma; MDA-MB-231 breast; RXF 393 renal; SF-268 CNS; SF-295 CNS; SF-539 CNS; UACC-257 melanoma; M14 melanoma; HCT-15 colon; HT29 colon; SNB-75 CNS; SNB-19 CNS; U251 CNS; PC-3 prostate; SK-MEL-5 melanoma; UACC-62 melanoma; LOX IMVI melanoma; SK-MEL-28 melanoma.
What all share (experiment): NCI-60 one-dose screen, 48 h (100 = growth as untreated, 0 = no growth, -100 = all killed)
Common to all, as to conditions: 10 µM unless noted

Molecules are shown by their SMILES. The panel holds about 83,000 compounds, 20% with a hit somewhere; the sample as a whole holds those more often.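 The endpoint reported here, percent growth, reads 100 for growth as untreated, 0 for no net growth and -100 for all cells dead.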 Values without a mark were called inactive. Calls of active or inactive are those of the source. Rule for the calls: active = growth percent below 10; inactive = the rest.

On to `Cc1ccc2oc(=O)cc(C3C(C#N)=C(N)Oc4c3ccc3ccccc43)c2c1` (configuration not stated), for which the growth is 96.3% with DU-145 prostate; 95.5% with MALME-3M melanoma; 81.9% with MDA-MB-231 breast; 79.2% with RXF 393 renal; 82.7% in the experiment with SF-268 CNS; 75.8% with SF-295 CNS. In addition, the growth with SF-539 CNS is 82.6%; in the experiment on UACC-257 melanoma it was 85.4%; in the experiment on M14 melanoma, 61.5%; in the experiment on HCT-15 colon it was 51.1%; in the experiment on HT29 colon it was 38.8%; with SNB-75 CNS it was 67.5%. Also, the growth in the experiment on SNB-19 CNS is 84.9%; with U251 CNS, 82.8%; in the experiment on PC-3 prostate it was 55.6%; in the experiment with SK-MEL-5 melanoma it was 61.1%; in the experiment with UACC-62 melanoma, 61.4%; in the experiment with LOX IMVI melanoma, 75.4%. Also, the growth in the experiment with SK-MEL-28 melanoma is 86.2%.

As to `C=CCn1c(SCC(=O)Nc2ccc(C(=O)/C=C/c3cc(OC)c(OC)c(OC)c3)cc2)nnc1-c1ccc(OC)cc1`, the growth in the experiment with DU-145 prostate was 5.32% (active); in the experiment on MALME-3M melanoma, 46.1%; in the experiment with MDA-MB-231 breast, 13.8%; in the experiment with RXF 393 renal, -81.6% (active); in the experiment with SF-268 CNS, 5.5% (active); in the experiment on SF-295 CNS, -21.4% (active). For the same compound, the growth was -17.6% (active) with SF-539 CNS; 13.6% in the experiment on UACC-257 melanoma; 6.88% (active) in the experiment with M14 melanoma; -1.54% (active) in the experiment on HCT-15 colon; -27.9% (active) in the experiment on HT29 colon; 6.75% (active) in the experiment on SNB-75 CNS. Also, the growth in the experiment on SNB-19 CNS is 14.3%; in the experiment with U251 CNS, -65.2% (active); in the experiment with PC-3 prostate, 25.1%; in the experiment on SK-MEL-5 melanoma, 1.15% (active); in the experiment with UACC-62 melanoma, -6.54% (active); in the experiment on LOX IMVI melanoma it was -43.5% (active). For the same compound, the growth in the experiment with SK-MEL-28 melanoma is 10.1%.

As for `CC(C)(C)C(=O)/C=c1/[nH]c(=O)/c(=C/c2ccccc2O)s1`, the growth with DU-145 prostate is 78.6%; with MALME-3M melanoma it was 66.4%; with MDA-MB-231 breast, 58.1%; in the experiment with RXF 393 renal, 62.7%; in the experiment with SF-268 CNS it was 61%; in the experiment on SF-295 CNS it was 60.6%. Also, the growth in the experiment with SF-539 CNS was 60.1%; in the experiment with UACC-257 melanoma, 82.1%; with M14 melanoma, 30.4%; in the experiment with HCT-15 colon it was 33.8%; in the experiment with HT29 colon, 72.2%; in the experiment on SNB-75 CNS, 66.5%. For the same compound, the growth in the experiment on SNB-19 CNS was 66.5%; with U251 CNS, 27.8%; in the experiment with PC-3 prostate it was 53.4%; in the experiment on SK-MEL-5 melanoma, 42%; with UACC-62 melanoma, 58.3%; in the experiment with LOX IMVI melanoma, 40%. In the experiment on SK-MEL-28 melanoma, the growth is 69.6%.

On to `COC(=O)CCCNS(=O)(=O)c1cc(C(=O)Nc2ccc(NC(=O)c3cc(S(=O)(=O)NCCCC(=O)OC)c(O)c(O)c3O)cc2)c(O)c(O)c1O`, for which the growth in the experiment with DU-145 prostate is 98.1%; in the experiment with MALME-3M melanoma, 105%; in the experiment with MDA-MB-231 breast, 94.7%; in the experiment with RXF 393 renal, 107%; with SF-268 CNS, 91.9%; in the experiment with SF-295 CNS, 98.1%. Besides, the growth in the experiment on SF-539 CNS was 102%; with UACC-257 melanoma it was 96.2%; in the experiment with M14 melanoma it was 98.3%; with HCT-15 colon it was 92.1%; in the experiment with HT29 colon, 79.8%; in the experiment on SNB-75 CNS, 95.1%. Besides, the growth is 96.1% in the experiment on SNB-19 CNS; 70.3% with U251 CNS; 83.3% in the experiment on PC-3 prostate; 93.6% in the experiment with SK-MEL-5 melanoma; 76.7% with UACC-62 melanoma; 2.88% (active) with LOX IMVI melanoma. Further, the growth with SK-MEL-28 melanoma is 110%.

Consider `CC1=C2C(=C[C@@](C)(CO)[C@@H]2OC(=O)N(C)CCN(C)C(=O)OC(C)(C)C)C(=O)[C@](C)(O)C12CC2`, for which the growth with DU-145 prostate is 8.82% (active); in the experiment with MALME-3M melanoma, 67.3%; in the experiment on MDA-MB-231 breast it was 48%; with RXF 393 renal it was -57.3% (active); in the experiment with SF-268 CNS, 4.84% (active); in the experiment on SF-295 CNS it was 5.06% (active). The growth with SF-539 CNS was 57.9%; with UACC-257 melanoma it was 100%; in the experiment with M14 melanoma, 54.8%; with HCT-15 colon, 21%; with HT29 colon, 6.33% (active); with SNB-75 CNS, 79.9%. Moreover, the growth in the experiment on SNB-19 CNS is 72.3%; in the experiment on U251 CNS it was 22.6%; in the experiment with PC-3 prostate, 47.7%; in the experiment with SK-MEL-5 melanoma, 76.7%; in the experiment with UACC-62 melanoma, 84.2%; in the experiment with LOX IMVI melanoma it was 61.8%. Moreover, the growth in the experiment on SK-MEL-28 melanoma is 82.3%.

For the compound `COc1cc2nc(C(=O)N3CCCCC3)cc(Nc3ccccc3)c2cc1OC`, the growth in the experiment with DU-145 prostate is 92.8%; with MALME-3M melanoma it was 116%; with MDA-MB-231 breast, 88.6%; with RXF 393 renal it was 101%; in the experiment with SF-268 CNS, 84.2%; with SF-295 CNS, 96.3%. In addition, the growth in the experiment on SF-539 CNS was 95.5%; in the experiment on UACC-257 melanoma, 108%; with M14 melanoma, 116%; with HCT-15 colon, 102%; in the experiment on HT29 colon it was 104%; with SNB-75 CNS, 97.5%. Moreover, the growth with SNB-19 CNS is 104%; in the experiment with U251 CNS it was 102%; in the experiment with PC-3 prostate, 114%; with SK-MEL-5 melanoma it was 95.6%; in the experiment with UACC-62 melanoma it was 104%; with LOX IMVI melanoma, 94.9%. Further, the growth in the experiment with SK-MEL-28 melanoma is 110%.

Take `CN(C)c1ccc2cc(-c3nc4ccccc4s3)c(N)nc2c1`: the growth in the experiment with DU-145 prostate is 40.8%; with MALME-3M melanoma, 83.4%; in the experiment on MDA-MB-231 breast, 70.7%; in the experiment with RXF 393 renal, 83.5%; in the experiment with SF-268 CNS, 58.7%; in the experiment with SF-295 CNS, 22.3%. Further, the growth in the experiment on SF-539 CNS is 34%; in the experiment with UACC-257 melanoma it was 93.9%; in the experiment with M14 melanoma it was 50.9%; in the experiment with HCT-15 colon, 41%; in the experiment on HT29 colon, 23.9%; in the experiment with SNB-75 CNS it was 63.9%. Besides, the growth in the experiment on SNB-19 CNS is 60.7%; in the experiment on U251 CNS, 33.2%; in the experiment with PC-3 prostate, 20.2%; in the experiment with SK-MEL-5 melanoma, 58.7%; with UACC-62 melanoma, 95.5%; in the experiment with LOX IMVI melanoma, 85.3%. The growth in the experiment on SK-MEL-28 melanoma was 98.3%.

As to `c1coc(CSc2ncnc3nc[nH]c23)c1`, the growth with DU-145 prostate is 108%; with MALME-3M melanoma it was 125%; with MDA-MB-231 breast, 115%; in the experiment on RXF 393 renal it was 91.1%; in the experiment on SF-268 CNS, 101%; in the experiment with SF-295 CNS, 142%. Moreover, the growth in the experiment with SF-539 CNS was 91.6%; in the experiment on UACC-257 melanoma it was 97.3%; in the experiment with M14 melanoma, 101%; in the experiment with HCT-15 colon it was 101%; with HT29 colon, 110%; with SNB-75 CNS, 95.1%. The growth in the experiment with SNB-19 CNS was 86.2%; in the experiment on U251 CNS it was 102%; in the experiment on PC-3 prostate it was 90.1%; in the experiment with SK-MEL-5 melanoma it was 109%; in the experiment with UACC-62 melanoma, 98.3%; with LOX IMVI melanoma, 89.2%. For the same compound, the growth in the experiment on SK-MEL-28 melanoma was 108%.
